High-throughput results from PubChem.
This is a sample that favours compounds with a hit; in the whole collection about 1% have one here.
Yeast superoxide – yeast age-related superoxide inhibition as caloric restriction mimetic. S. cerevisiae aged cells, superoxide DHE fluorescence; stronger effect = lower value. superoxide response (% of plate mean), % at 10 µM. 330,000 tested, 0.18% active. AID 2690;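 active = superoxide response under a set limit, about three screen SD below normal, cut at about 65% in these data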;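 note: yeast aged for seven days with compound at 30 °C before DHE staining; 100% = average MFI of all compound-treated wells on the plate with controls excluded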
V-ATPase pH – yeast V-ATPase proton transport regulation by pHLuorin. S. cerevisiae, pHLuorin cytosolic pH fluorescence. response, % at 10 µM. 350,000 tested, 0.37% active. AID 504577; in the data active = response mostly above about 7.3%, no sharp cut-off; inactive = mostly below about 5.4%; note: actives read high
Fh CTSL1 inh – counter-screen for PFM18AAP inhibitors: inhibitors of F. hepatica cathepsin L1; 300,000 tested, 0.49% active; AID 1906; recombinant F. hepatica cathepsin L1, Z-Leu-Arg-MCA fluorescence; inhibition, % at 5.96 µM;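 active = inhibition above the mean of all tested compounds plus 3 SD, set per screening campaign, cut at about 17% in these data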;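 note: 0% = plate median of test compound wells and 100% = 1 µM Z-Phe-Ala-diazomethylketone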
hiPSC survival – increases survival of single human iPS cells. hiPSC single-cell survival, ATPlite luminescence; 100% = ROCK inhibitor wells, 0% = DMSO. survival enhancement, % at 20 µM. 360,000 tested, 0.044% active; in the data active = survival enhancement above about 18%;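 note: cells exposed to compounds for 16 hours before the ATP read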
Superoxide pick – yeast aging superoxide inhibition, cherry pick confirmation. shares compounds with Yeast superoxide. superoxide response (% of plate), % at 10 µM. AID 434994. S. cerevisiae aging, superoxide DHE fluorescence; stronger effect = lower value. 850 tested, 1% active;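 active = superoxide signal below 65% of the plate average of sample wells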;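 note: cells aged with compound for 7 days at 30 degrees C before staining; 100% equals mean DHE fluorescence of all compound wells on the plate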
DHE counter – counter-screen for compounds affecting DHE oxidation and fluorescence in yeast. fluorescence response, % at 10 µM. shares compounds with Yeast superoxide. 850 tested, under 10 active. S. cerevisiae BY4741, flow cytometry; stronger effect = lower value;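 active = fluorescence response below 15%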;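 note: percent of the mean fluorescence averaged over all compound wells on the plate; lower means stronger quenching of DHE signal or ROS scavenging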
Active calls of the source: *; x = no result given.

SMILES	Yeast superoxide	V-ATPase pH	Fh CTSL1 inh	hiPSC survival	Superoxide pick	DHE counter
COC(=O)CCC(=O)N1CN2CN(C(=O)CCC(=O)OC)CC([N+](=O)[O-])(C2)C1	82.6	-0.8	17.7*	-0.1	x	x
CC1(C)OC(=O)C2=C(C[C@@H](CCc3ccccc3)O[C@H]2C2CCCC2)O1	x	x	x	-0.5	x	x
CN1CCCN(Cc2nc(-c3ccc(Cl)cc3)no2)CC1	97.6	1.9	-5.4	-0.7	x	x
CCn1nc(C(=O)Nc2ccccc2C)c(Cl)c1Cl	89.6	-2.1	0.6	0.3	x	x
Nn1c(SC/C=C/c2ccccc2)nnc1-c1ccco1	90.9	18.2*	-3.0	-1.4	x	x
Brc1ccc(-c2nnc(-c3ccccc3Br)o2)cc1	103.1	-0.1	0.5	-1.9	x	x
CC1SC(=Nc2ccccc2)N(S(=O)(=O)c2ccccc2)C1=O (stereo not given)	100.8	2.6	2.8	3.2	x	x
COc1cc(/C=C2\CC(C(C)(C)C)C/C(=C\c3cc(OC)c(OC)c(OC)c3)C2=O)cc(OC)c1OC (stereo not given)	56.6*	-1.0	5.5	0.4	95.0	90.5
Cc1nnsc1-c1onc(C)c1C(=O)O/N=C/c1ccc(Cl)cc1	106.2	-2.0	0.3	-0.6	x	x
COc1cccc(CN2CCNC(=O)C2CC(=O)N(C)C2CCCCC2)c1OC (stereo not given)	98.8	0.7	1.4	-0.5	x	x
COCCn1c(SCC(=O)Nc2ccc(NC(C)=O)cc2)nc2ccccc2c1=O	50.7*	-0.6	-2.3	-0.6	96.6	103.0
COc1cccc(CNC(=O)Cn2nc(C)c([N+](=O)[O-])c2C)c1	102.8	-2.1	-2.3	0.8	x	x
Cc1cc(C(=O)COc2cccnc2[N+](=O)[O-])c(C)n1-c1ccccc1	58.0*	-2.6	1.1	0.9	123.4	128.6
Cn1c2ccccc2c(=O)c2c(=O)n(C3CCCCC3)c(-c3cccs3)nc21	65.2*	0.5	5.1	8.1	109.9	97.6
CC1CN(S(=O)(=O)c2cccc(C(=O)OCCOc3ccccc3)c2)CC(C)O1 (stereo not given)	105.6	3.1	x	-1.1	x	x
Cc1ccc(CNC(=O)Cc2ccc(-n3c(=O)[nH]c4ccsc4c3=O)cc2)cc1	56.4*	-0.3	2.8	0.1	107.7	100.5
O=C(Nc1nnc(-c2ccc(F)cc2)o1)c1ccc(S(=O)(=O)N2CCOCC2)cc1	98.0	-2.6	1.3	0.1	104.5	111.7
COc1ccc(C)cc1N(C(=O)c1cccc(F)c1)c1nc2ccccc2s1	48.5*	3.7	-3.8	-0.7	96.5	107.8
O=C(CN1CCCCC1)Nc1cccc(Oc2ccccc2)c1	98.7	0.1	0.4	1.5	x	x
Cc1ccc(NC(=S)NCC2CCN(C(C)c3ccccc3)C2)cc1C (stereo not given)	105.3	0.5	-3.9	0.9	x	x
Cn1c(=O)cc(Nc2ccccc2)[nH]c1=O	101.7	-3.0	5.2	-1.0	x	x
CCOC(=O)CCCCCC(=O)Nc1ccc2c(c1)CC(=O)N([C@H](C)CO)C[C@H](C)[C@H](CN(C)S(=O)(=O)c1ccc(OC)cc1)O2	85.5	8.7	x	-0.5	x	x
O=C(CNC(=O)c1cccc(F)c1)OCC(=O)N1CCCc2ccccc21	99.7	-1.4	20.3*	-0.8	x	x
CCSc1ncc(Cl)c(C(=O)Nc2ccccc2)n1	99.8	-0.3	2.1	3.5	107.5	89.8
O=C(N/N=C/c1ccco1)c1[nH]ncc1Br	61.2*	1.4	x	-0.4	95.9	93.5
SMILES	Yeast superoxide	V-ATPase pH	Fh CTSL1 inh	hiPSC survival	Superoxide pick	DHE counter
CCOc1c(Cl)cc(/C=N/NC(N)=S)cc1OC	99.9	-11.4	25.9*	-1.8	x	x
CCC(C)[C@H](NC(=O)NCCCOC(C)C)C(=O)OC (stereo not given in full)	109.3	-4.0	-2.9	1.6	x	x
Cc1ccc(C)c(NC(=O)CN(C)C(=O)c2oc3c(Cl)cccc3c2C)c1	65.5*	-3.4	2.1	-0.1	105.1	104.8
NC(=O)c1ccc(NC(=O)COC(=O)c2ccccc2Nc2ccccc2)cc1	56.1*	22.4	2.5	-0.2	95.9	97.8
COc1ccc(CCNC(=O)CCNS(=O)(=O)c2cccc(Cl)c2)cc1OC	58.8*	4.3	7.6	-0.4	92.3	112.1
N#C/C(=C/c1cccs1)c1nc2ccccc2[nH]1	60.5*	-4.7	-0.8	-0.9	110.9	106.8
COc1cc(NC(=O)CN2CCN(c3ccccn3)CC2)cc(OC)c1OC	100.2	3.8	-5.5	-0.3	99.5	93.5
N/C(=N\OC(=O)COc1ccc(Br)cc1)c1ccncc1	99.7	-2.2	-12.7	-0.7	x	x
Cc1ccc(-c2nnn(CC(=O)NCC3CC3)n2)o1	98.1	3.4	-1.4	2.0	x	x
Cc1cc(-c2nnc(SCC(=O)Nc3ccccc3)n2C)no1	57.8*	2.6	-2.0	-0.4	103.8	115.5
COc1ccc(-n2ncc3c(NC(C)C)ncnc32)cc1	85.2	4.4	3.2	-2.8	x	x
O=c1c2ccc(Cl)cc2nc(-c2cccc(C(F)(F)F)c2)n1O	64.8*	10.6*	0.6	-0.7	87.5	88.6
O=S(=O)(Nc1cccc(-c2ccc3nncn3n2)c1)c1cc(F)ccc1F	93.3	-3.1	7.7	-0.4	x	x
O=C(/C=C/c1ccccc1)NC(NC(=S)Nc1cccc(Cl)c1)C(Cl)(Cl)Cl (stereo not given)	97.4	-0.2	18.0*	-4.4	x	x
CCC(=Nc1ccccc1O)C1=C(O)CC(c2ccccc2)CC1=O (stereo not given)	61.6*	1.2	-1.1	-0.6	69.8	97.9
Cc1c(NC(=O)c2cc(-c3ccccc3)on2)c(=O)n(-c2ccccc2)n1C	104.6	3.7	-0.4	0.2	x	x
OC(CNC1CCCC1)COCCOc1ccc(Br)cc1 (stereo not given)	93.8	-2.0	6.8	-0.8	x	x
COc1ccc(S(=O)(=O)NC(N)=NCCc2ccc(OC)c(OC)c2)cc1C	63.9*	-0.1	-0.3	3.2	100.3	90.3
CC(C)[C@H](NC(=O)OC(C)(C)C)c1nnc(S(=O)(=O)Cc2c(F)cccc2Cl)o1	104.8	4.3	41.3*	-0.5	x	x
O=C(CN1CCN(c2ccccn2)CC1)Nc1cc(C(F)(F)F)ccc1Cl	96.5	-0.1	-3.0	-1.5	107.0	132.8
C=CCN=C(NC#N)SCC(=O)NC(C)(C)C	91.2	-0.7	-0.7	0.7	x	x
NS(=O)(=O)c1ccc(NS(=O)(=O)c2ccc(Br)cc2)cc1	90.9	-0.1	-2.6	0.0	102.3	90.1
CSc1nc2ccccc2n1Cc1cccc(F)c1	99.6	3.9	-2.9	0.3	x	x
CSc1ncc(Cl)c(C(=O)Nc2ccc(C)c(C)c2)n1	65.3*	0.7	-0.5	-0.7	98.9	113.8
O=S(=O)(NCC1NCCc2ccccc21)c1ccccc1 (stereo not given)	94.6	-1.3	6.6	-0.4	x	x
O=C(CN1CCN(c2ccccn2)CC1)Nc1ccc(Cl)c(C(F)(F)F)c1	102.0	-2.8	1.2	-1.7	95.4	102.6
COc1ccccc1N(C)S(=O)(=O)c1ccc(C(=O)Nc2nc(C)c(C(C)=O)s2)cc1	92.8	-5.7	x	0.4	x	x
